Results as given in the supplement of paper PMC3334620.
Over roughly 33,000 sequences, “E-score (-0.5 to 0.5)” has its median near -0.054; the highest 2% begin near 0.39. Many of the other results were omitted from the sample, so the highest values are more common in it than they were.

These sequences were tested against Ylr278c (UniProt Q05854) (assay: PBM E-score (8-mer binding enrichment) (E-score (-0.5 to 0.5)); higher = stronger / more preferred TF binding). Conditions: protein concentration: 200 nM; construct: GST-DNA-binding domain.
Chain of UniProt Q05854 (Q05854 whole entry, the tested form may be a part): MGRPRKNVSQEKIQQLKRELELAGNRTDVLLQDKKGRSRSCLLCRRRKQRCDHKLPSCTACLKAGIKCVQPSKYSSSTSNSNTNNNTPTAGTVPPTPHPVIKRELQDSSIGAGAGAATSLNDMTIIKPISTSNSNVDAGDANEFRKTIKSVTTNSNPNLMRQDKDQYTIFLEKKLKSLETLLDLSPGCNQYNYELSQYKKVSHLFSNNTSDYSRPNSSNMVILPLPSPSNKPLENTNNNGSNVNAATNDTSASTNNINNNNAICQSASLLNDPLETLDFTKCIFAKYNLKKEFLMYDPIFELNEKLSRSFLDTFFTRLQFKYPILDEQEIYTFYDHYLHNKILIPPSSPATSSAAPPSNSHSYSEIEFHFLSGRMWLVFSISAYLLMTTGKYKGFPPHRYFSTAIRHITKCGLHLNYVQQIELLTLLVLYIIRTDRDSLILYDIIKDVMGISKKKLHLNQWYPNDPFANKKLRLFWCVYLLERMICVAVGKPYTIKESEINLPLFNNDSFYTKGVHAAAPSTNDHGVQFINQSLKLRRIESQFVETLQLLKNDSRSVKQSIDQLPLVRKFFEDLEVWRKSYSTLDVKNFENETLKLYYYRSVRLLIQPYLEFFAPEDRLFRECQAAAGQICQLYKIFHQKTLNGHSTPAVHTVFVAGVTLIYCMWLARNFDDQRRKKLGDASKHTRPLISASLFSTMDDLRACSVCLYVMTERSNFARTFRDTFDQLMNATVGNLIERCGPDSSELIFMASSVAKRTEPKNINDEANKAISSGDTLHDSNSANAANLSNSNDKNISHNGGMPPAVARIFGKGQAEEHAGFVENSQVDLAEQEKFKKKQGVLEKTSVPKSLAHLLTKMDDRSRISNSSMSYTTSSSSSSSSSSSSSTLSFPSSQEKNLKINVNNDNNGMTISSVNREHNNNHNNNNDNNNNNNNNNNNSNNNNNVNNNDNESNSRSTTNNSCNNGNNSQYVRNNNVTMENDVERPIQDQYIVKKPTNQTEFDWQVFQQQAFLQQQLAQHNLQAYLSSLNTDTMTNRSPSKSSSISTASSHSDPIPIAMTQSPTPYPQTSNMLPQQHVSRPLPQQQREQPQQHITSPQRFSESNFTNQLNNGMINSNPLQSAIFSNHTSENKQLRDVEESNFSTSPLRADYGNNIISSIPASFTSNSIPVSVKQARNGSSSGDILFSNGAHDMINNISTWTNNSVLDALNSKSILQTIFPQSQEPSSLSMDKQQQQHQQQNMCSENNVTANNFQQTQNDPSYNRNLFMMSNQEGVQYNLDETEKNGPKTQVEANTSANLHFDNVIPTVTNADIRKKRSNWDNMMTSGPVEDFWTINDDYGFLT
Experimental: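 Universal 'all 10-mer' protein binding microarrays (Agilent AMADID 015681) probed with GST-tagged S. cerevisiae TFs (full-length or DBD) made by in vitro transcription/translation (PURExpress), about 100-200 nM. Bound TF was detected with fluorescent anti-GST. Each ungapped 8-mer (which stands for itself and its reverse complement) is scored by the PBM enrichment score (E-score), a modified Wilcoxon-Mann-Whitney statistic from -0.5 to +0.5, computed with the Universal PBM Analysis Suite. Scale: above 0.35 generally sequence-specific binding.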
For CCCCGAGG, the “PBM E-score” value was 0.245. In the case of CCAGTCCC, the “PBM E-score” value is reported as -0.0319. In the case of ATATCGGC, the “PBM E-score” value is reported as 0.319. CACAAAGA was tested, and the “PBM E-score” value was -0.197. For CGTGGGCA, the “PBM E-score” value was -0.16. With TCGGAACA the “PBM E-score” value was 0.417. CAGTCCGC was tested, and the “PBM E-score” value was 0.202. For CCTCCAAA, the “PBM E-score” value was -0.14. For AGGAGAGA, the “PBM E-score” value was -0.136. ATATCCGA was tested, and the “PBM E-score” value was 0.387. For GAAGACAA, the “PBM E-score” value was -0.0383. TGTTGAAA was tested, and the “PBM E-score” value was -0.0138. CTCCGGGC was tested, and the “PBM E-score” value was 0.448. In the case of CCACTATC, the “PBM E-score” value is reported as 0.00626. For CTGGGATC, the “PBM E-score” value was -0.101. For TAAGAAAA, the “PBM E-score” value was -0.0396. In the case of AATCCCGA, the “PBM E-score” value is reported as 0.42. CACTCCGA was tested, and the “PBM E-score” value was 0.454. With CTCCGCAG the “PBM E-score” value was 0.418. In the case of CCCCGGTC, the “PBM E-score” value is reported as 0.368. For AGATCCGA, the “PBM E-score” value was 0.344. In the case of AAAGGCCG, the “PBM E-score” value is reported as 0.37. For CGGAGGAA, the “PBM E-score” value was 0.436. With GGAATTCC the “PBM E-score” value was 0.441. For CCGGAAAA, the “PBM E-score” value was 0.453. With CGGGGGTA the “PBM E-score” value was 0.334. With CCGCGGAA the “PBM E-score” value was 0.414. In the case of ACTGTTGC, the “PBM E-score” value is reported as 0.0649. For AATTTCCT, the “PBM E-score” value was 0.0327. In the case of CGTCCACC, the “PBM E-score” value is reported as -0.00012. CGCCCGAA was tested, and the “PBM E-score” value was 0.111. In the case of AGTCCTAA, the “PBM E-score” value is reported as -0.163. With ACGACCCC the “PBM E-score” value was 0.0131. With CTCATGGC the “PBM E-score” value was -0.0203. ACGGAGAC was tested, and the “PBM E-score” value was 0.39. For GCGGACCC, the “PBM E-score” value was 0.354. For GATCCGCC, the “PBM E-score” value was 0.276. In the case of AATATCGC, the “PBM E-score” value is reported as 0.125. CGGAACTA was tested, and the “PBM E-score” value was 0.422. AGGTGCAC was tested, and the “PBM E-score” value was 0.0215. With AGGCGGAT the “PBM E-score” value was 0.237. CTCCGCAC was tested, and the “PBM E-score” value was 0.41. For TCCACGGA, the “PBM E-score” value was 0.406. AAGTCGCT was tested, and the “PBM E-score” value was -0.163. For CGGGAGCC, the “PBM E-score” value was 0.0673. AAATACGG was tested, and the “PBM E-score” value was 0.14. With CCCTCAGC the “PBM E-score” value was -0.0523. With GAAATGAC the “PBM E-score” value was -0.0184. CCCTCCCA was tested, and the “PBM E-score” value was 0.0446. For AAAGCCGT, the “PBM E-score” value was 0.137. With GCGCCGAA the “PBM E-score” value was 0.302. GCTCCAAA was tested, and the “PBM E-score” value was -0.172. For CATCGGCA, the “PBM E-score” value was 0.284. With ATTGGAAC the “PBM E-score” value was -0.0837. In the case of TAGCCACA, the “PBM E-score” value is reported as -0.289. GAAAGCAA was tested, and the “PBM E-score” value was 0.145. In the case of AACCGGAC, the “PBM E-score” value is reported as 0.414. GTGCCGGA was tested, and the “PBM E-score” value was 0.438. In the case of CAGCTCCC, the “PBM E-score” value is reported as -0.153. For GCTCGGAA, the “PBM E-score” value was 0.338. With GAGAAGAC the “PBM E-score” value was 0.0429. CTTCGCAC was tested, and the “PBM E-score” value was -0.164. GGACCAAA was tested, and the “PBM E-score” value was 0.187. CAACGCCG was tested, and the “PBM E-score” value was 0.318. With ACAGGAGC the “PBM E-score” value was -0.0789. With CATCCGTA the “PBM E-score” value was 0.183. In the case of CACCGTGC, the “PBM E-score” value is reported as -0.0579. In the case of CCCGGACC, the “PBM E-score” value is reported as 0.376. For GGTGCTAC, the “PBM E-score” value was -0.0466. With GGAGCTCC the “PBM E-score” value was 0.348. With TACTCGGA the “PBM E-score” value was 0.342. For GGCGTGTA, the “PBM E-score” value was -0.155. In the case of TCGCCAGA, the “PBM E-score” value is reported as -0.26. CGTCCGTA was tested, and the “PBM E-score” value was 0.189. In the case of CGTCTCTC, the “PBM E-score” value is reported as -0.00934. In the case of AGTCCGTC, the “PBM E-score” value is reported as 0.381. With ACCGACAA the “PBM E-score” value was 0.199. For CCTCCTAA, the “PBM E-score” value was -0.122. ACCGATAA was tested, and the “PBM E-score” value was 0.269. For GCGATCCC, the “PBM E-score” value was 0.0902. In the case of GGGGAGAA, the “PBM E-score” value is reported as 0.0935. With AATCCCGG the “PBM E-score” value was 0.439. CTGGAGAA was tested, and the “PBM E-score” value was -0.141. CTGGAGAC was tested, and the “PBM E-score” value was -0.222. With GGGAGATA the “PBM E-score” value was -0.0385. GCGGAGCC was tested, and the “PBM E-score” value was 0.394. CATCGGGG was tested, and the “PBM E-score” value was 0.314. In the case of ACGTCTTA, the “PBM E-score” value is reported as -0.241. CACTCCGC was tested, and the “PBM E-score” value was 0.393. For ATGCCCCA, the “PBM E-score” value was -0.0328. For CATGGCAC, the “PBM E-score” value was 0.133. In the case of GGCCGGAC, the “PBM E-score” value is reported as 0.419. With TACCGGAA the “PBM E-score” value was 0.397. For GGGCAACA, the “PBM E-score” value was 0.0452. For CAGAGAGC, the “PBM E-score” value was -0.184. With ATCACTGC the “PBM E-score” value was -0.0314. In the case of GCCGAGGA, the “PBM E-score” value is reported as 0.197. In the case of CAAGTTAC, the “PBM E-score” value is reported as 0.0544. For CAATTCCA, the “PBM E-score” value was -0.0617. With CTCCGATC the “PBM E-score” value was 0.46. For AGCCGCAC, the “PBM E-score” value was -0.0107. GCGTCTTA was tested, and the “PBM E-score” value was -0.209. For ATAAGTTA, the “PBM E-score” value was -0.103. ATTTCGGA was tested, and the “PBM E-score” value was 0.45. CGAGCTGC was tested, and the “PBM E-score” value was -0.00491. In the case of CAGAGTCC, the “PBM E-score” value is reported as 0.0837. ACCGGCGG was tested, and the “PBM E-score” value was 0.402. In the case of CCCCCGGA, the “PBM E-score” value is reported as 0.395. With ACTCCGAC the “PBM E-score” value was 0.481. For CAAGATTG, the “PBM E-score” value was -0.151. With CCGCTTGC the “PBM E-score” value was 0.217. In the case of AGAGTCCG, the “PBM E-score” value is reported as 0.347. For ACTGGACA, the “PBM E-score” value was -0.189. CGGCGTTC was tested, and the “PBM E-score” value was 0.378. With ACTCCAAA the “PBM E-score” value was -0.118. With CCATAAGC the “PBM E-score” value was -0.105. With AGGCCTTC the “PBM E-score” value was -0.221. For CGGAATCA, the “PBM E-score” value was 0.39. With AGAGATAG the “PBM E-score” value was -0.0754. In the case of ATCCATCA, the “PBM E-score” value is reported as -0.135. With ACTAGCCT the “PBM E-score” value was -0.0654. AGCGCCAT was tested, and the “PBM E-score” value was -0.199. AGAAATCG was tested, and the “PBM E-score” value was 0.0562. GCTGAACA was tested, and the “PBM E-score” value was -0.153. With CGGAACAA the “PBM E-score” value was 0.427. ATCCGGGA was tested, and the “PBM E-score” value was 0.332. CAGGTTGG was tested, and the “PBM E-score” value was -0.138. With GCGTCGAA the “PBM E-score” value was -0.0135. For AAGCCCAG, the “PBM E-score” value was -0.143. CATCCCCA was tested, and the “PBM E-score” value was -0.109. With AAGGAGAC the “PBM E-score” value was -0.214. With CTCCGAAA the “PBM E-score” value was 0.477. For CGGGTAAA, the “PBM E-score” value was 0.156. For CTGAGCTC, the “PBM E-score” value was 0.0823. For GCACTCGC, the “PBM E-score” value was 0.0715. For AGACTTCG, the “PBM E-score” value was -0.137. With CCTCCAGC the “PBM E-score” value was -0.37. In the case of CCGCGCAG, the “PBM E-score” value is reported as 0.274. With TATCCTCA the “PBM E-score” value was -0.0486. With TACCAGGA the “PBM E-score” value was -0.0496. In the case of ATCCGCGA, the “PBM E-score” value is reported as 0.253. CCCGAGAA was tested, and the “PBM E-score” value was 0.293. With ACTCCACA the “PBM E-score” value was -0.0234. In the case of GTCGGACA, the “PBM E-score” value is reported as 0.386. With CGGAGTGA the “PBM E-score” value was 0.459. In the case of CGCCGTAA, the “PBM E-score” value is reported as 0.28. For ACCCCGGA, the “PBM E-score” value was 0.445. With AATCGGAA the “PBM E-score” value was 0.416. CCGGATCG was tested, and the “PBM E-score” value was 0.396. AAGGCCGG was tested, and the “PBM E-score” value was 0.434. With GTCGGGCA the “PBM E-score” value was 0.0838. In the case of AACTCCTG, the “PBM E-score” value is reported as 0.152. In the case of ATCGGGGC, the “PBM E-score” value is reported as 0.296. For CCCGCGGG, the “PBM E-score” value was 0.363. For CGAGTCAG, the “PBM E-score” value was -0.151. With AACCGGCA the “PBM E-score” value was 0.215. With AGAAGGCC the “PBM E-score” value was 0.0969. With CCACTCCG the “PBM E-score” value was 0.437. ACGGAAAC was tested, and the “PBM E-score” value was 0.278. With CCGGAACG the “PBM E-score” value was 0.411. In the case of CCCGGCGC, the “PBM E-score” value is reported as 0.338. ACAGGAGA was tested, and the “PBM E-score” value was -0.0277. For ACTTTTCC, the “PBM E-score” value was 0.278. For GCGGAACA, the “PBM E-score” value was 0.344. In the case of GCCCATAC, the “PBM E-score” value is reported as -0.275. In the case of CAATCATG, the “PBM E-score” value is reported as -0.214. With CTTTCATC the “PBM E-score” value was -0.135. With CGCAGGGC the “PBM E-score” value was 0.049. With CACGCGGA the “PBM E-score” value was 0.379. In the case of TATCCACA, the “PBM E-score” value is reported as -0.144. For TCCCGGCA, the “PBM E-score” value was 0.333. With GCCCCGAC the “PBM E-score” value was 0.278.
